Sampled rows, rich in hits. Any-hit rate of the full collection: about 9.5%.
RE007 growth inh: less growth of the S. pombe RE007 Vpr strain | S. pombe RE007 Vpr strain, BacTiter-Glo ATP luminescence, 24 h | Potency, µM (series often up to 92.2 µM), for the others: top-dose activity change, negative = less growth, usual class: inhibitors | 360,000 compounds, 0.21% hits; active means well fitted falling curve with a large enough effect; inconclusive means small, poorly fitted or top-dose-only effect; inactive means no such curve, though single readings can be large or run the other way; further: on the % scale 0 is the no-effect control and ±100 the full control effect; nearly all actives have a fitted effect of over 50% in size
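Fission yeast strain RE007, carrying one chromosomally integrated HIV-1 vpr copy, was seeded at OD 0.01 in PMG+AL medium with 23 nL pinned compound. After 24 h at 30 °C and 99% humidity, viability was read by BacTiter-Glo luminescence.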
SARS PLP yeast: inhibitors of SARS-CoV papain-like protease in yeast; S. cerevisiae expressing SARS-CoV PLpro, growth rescue; Potency, µM (doses to about 32.9 µM), without a hit: top-dose activity, positive = growth rescue, actives largely listed as activators; 330,000 compounds, 0.19% hits; AID 485353; calls by dose curve; further: 0% is about no effect; nearly all actives have a fitted effect of over 55% in size
Pf growth 96h: P. falciparum growth inhibition at 96 hours; P. falciparum luciferase reporter growth, 96 h; Potency, µM (series often up to 28.7 µM), for the others: top-dose activity change, negative = inhibition, most hits filed as inhibitors; 320,000 compounds, 6.9% hits; AID 504834; further: on the % scale 0 is the no-effect control and ±100 the full control effect
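Plates of compound plus infected erythrocytes (2% hematocrit, 0.05% parasitemia final) incubate 96 hours, 37 C, 5% CO2. Detection reagent added; reduced luminescence from the parasites' luciferase reporter flags inhibition.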
NS1 inh: blocks influenza NS1 protein function; 270,000 compounds, 0.4% hits; Potency, µM (doses to about 46.1 µM), for the others: at the highest dose activity, positive = more growth; calls by dose curve; further: actives are rising curves; nearly all actives have a fitted effect of over 50% in size
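A cell-based growth assay was used: compounds that relieve NS1-induced slow growth of budding yeast raise OD600. Assay medium was yeast nitrogen base with ammonium sulphate and -URA supplement, pH 6.0, with 2% galactose.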
Pf growth 48h: inhibits P. falciparum growth in the first generation, 48 h. P. falciparum luciferase growth in erythrocytes, 48 h. Potency, µM (highest dose often 28.7 µM), inactives show at the top dose activity change, negative = inhibition, most hits filed as inhibitors. 310,000 compounds, 5.9% hits; further: on the % scale 0 is the no-effect control and ±100 the full control effect
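Firefly luciferase activity from engineered P. falciparum reports growth; inhibitors lower the luminescent signal. Cultures contained 2% hematocrit erythrocytes at 0.1% final parasitemia.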
Starred values were filed as active, the others as inactive. Unless noted, the call rests on the fitted dose curve; in most records, active means well fitted inhibition curve with a large enough effect; inconclusive means small, poorly fitted or top-dose-only effect, or another doubt; inactive means no such curve, though single readings can be large or run the other way. Potency means the concentration at half of the fitted maximal effect.

O=C(c1cc(COc2c(F)cccc2F)on1)N1CCC(c2ccccc2F)C1 (stereo not drawn) was read as RE007 growth inh -2.5%, SARS PLP yeast -1.1%, Pf growth 96h 9.28µM*, NS1 inh 4.6% and Pf growth 48h 19.9%.
`COc1ccc2nccc(/C=C/c3ccnc4ccc(OC)cc34)c2c1` gave RE007 growth inh -8.8%, SARS PLP yeast 0.1%, Pf growth 96h 3.7µM*, NS1 inh -3.3% and Pf growth 48h 3.29µM*.
`COc1cccc(NC(=O)NCc2ccccn2)c1` gave RE007 growth inh 12.8%, SARS PLP yeast -4.1%, Pf growth 96h 2.08µM*, NS1 inh 3.0% and Pf growth 48h 22.8%.
Cn1c(O)c(N=NC(=O)c2ccccc2O)c2ccccc21 was read as RE007 growth inh -29.7%, SARS PLP yeast -2.7%, Pf growth 96h -2.0%, NS1 inh 3.6% and Pf growth 48h -0.7%.
For C(=N\Nc1nc(Nc2ccccc2)nc(Nc2ccccc2)n1)/c1cccnc1 the results were RE007 growth inh -1.2%, SARS PLP yeast -0.9%, Pf growth 96h -2.3% and Pf growth 48h 3.29µM*.
Screening Cc1cc(OCCCC(=O)Nc2cccc(-n3cnnn3)c2)ccc1Cl returned RE007 growth inh 14.6%, SARS PLP yeast -13.4%, Pf growth 96h inconclusive, NS1 inh -0.2% and Pf growth 48h inconclusive.
COc1ccc(CNC(=O)CS(=O)(=O)Cc2nc(-c3cccc(OC)c3)oc2C)cc1 was read as RE007 growth inh -4.0%, SARS PLP yeast -5.4%, Pf growth 96h 15.7%, NS1 inh 5.2% and Pf growth 48h inconclusive.
Screening CC[C@@]12C(=O)N(c3cccc(Br)c3)C(=O)N1[C@H](c1ccc(Br)cc1)[C@@H]1C(=O)N(C(C)(C)C)C(=O)[C@@H]12 returned RE007 growth inh 6.3%, SARS PLP yeast -11.4%, Pf growth 96h 4.65µM* and Pf growth 48h 10.4µM*.
For O=C(COC(=O)C12CC3CC(CC(Br)(C3)C1)C2)Nc1c(F)cccc1F the results were RE007 growth inh 14.1% and SARS PLP yeast -1.0%.
`COC(=O)C1=C(NC(=O)c2cccc(OC)c2)CCS1` gave RE007 growth inh 1.1%, SARS PLP yeast 7.7%, Pf growth 96h 4.15µM*, NS1 inh -18.5% and Pf growth 48h 20.3%.
For COCCN=c1scc(-c2cccs2)n1/N=C/c1ccc(O)c(O)c1O the results were RE007 growth inh -9.8%, SARS PLP yeast -94.5%, Pf growth 96h 4.15µM*, NS1 inh inconclusive and Pf growth 48h 9.28µM*.
For COc1ccc(C(CNC(=O)c2oc3ccc(Br)cc3c2C)N2CCCCC2)cc1 (stereo not drawn) the results were RE007 growth inh 2.1%, SARS PLP yeast 2.3%, Pf growth 96h -102.9% and Pf growth 48h inconclusive.
COC(=O)c1[nH]c2ccccc2c1NC(=O)CN1CCC(C(N)=O)(N2CCCCC2)CC1 was read as RE007 growth inh -0.1%, SARS PLP yeast 5.6%, NS1 inh -2.2% and Pf growth 48h 13.1µM*.
`CC(C)Cn1c(C23CC4CC(CC(C4)C2)C3)n[nH]c1=S` gave RE007 growth inh -10.5%, SARS PLP yeast 3.4%, Pf growth 96h 8.1%, NS1 inh -20.3% and Pf growth 48h inconclusive.
`CCOC(=O)c1c(C)n(C)c2ccc(OC)c(NC(=O)CN3CCN(C(=O)c4ccco4)CC3)c12` gave RE007 growth inh 7.8%, SARS PLP yeast 1.2%, Pf growth 96h inconclusive, NS1 inh -11.3% and Pf growth 48h 5.22µM*.
`Cc1cc(C(=O)N/N=C/c2ccc([N+](=O)[O-])s2)c2ccccc2n1` gave RE007 growth inh 2.0%, SARS PLP yeast -5.2%, Pf growth 96h 5.5%, NS1 inh -2.0% and Pf growth 48h 4.65µM*.
`Nc1c(C(=O)NCCN2CCOCC2)c2nc3ccccc3nc2n1-c1ccccc1` gave RE007 growth inh 16.5%, SARS PLP yeast 1.0%, NS1 inh 2.1% and Pf growth 48h 9.28µM*.
Screening COc1ccc(-n2c(C)cc(/C=N/Nc3nc(N4CCOCC4)nc(N4CCOCC4)n3)c2C)cc1 returned RE007 growth inh 14.3%, SARS PLP yeast 14.9%, Pf growth 96h inconclusive, NS1 inh 13.4% and Pf growth 48h inconclusive.
Cc1cccc2sc(NC(=O)C3CCN(C(=O)c4ccco4)CC3)nc12 was read as RE007 growth inh -19.9%, SARS PLP yeast -2.6%, Pf growth 96h 14.7µM*, NS1 inh 2.2% and Pf growth 48h -20.2%.
For CCC(C)(C)n1nnnc1C(c1cc2ccc(C)cc2[nH]c1=O)N(Cc1cccnc1)Cc1ccco1 (stereo not drawn) the results were RE007 growth inh 10.6%, SARS PLP yeast -2.7%, Pf growth 96h 43.2%, NS1 inh -32.4% and Pf growth 48h 11.7µM*.
Screening CCOC(=O)N1CCN(c2c(NCc3ccccc3Cl)c(=O)c2=O)CC1 returned RE007 growth inh -0.2%, SARS PLP yeast 1.0%, Pf growth 96h -9.2%, NS1 inh 1.8% and Pf growth 48h -8.4%.
For Cc1ccc(-n2c(N)c(C(N)=O)sc2=S)c(C)c1 the results were RE007 growth inh 1.0%, SARS PLP yeast 0.7%, Pf growth 96h 14.7µM*, NS1 inh -46.4% and Pf growth 48h 11.9%.
Screening CCn1cc(C(=O)O)c(=O)c2cc(F)c(N3CCN(C(=S)NC(=O)c4ccc(F)cc4)CC3)cc21 returned RE007 growth inh -10.0%, SARS PLP yeast -1.5%, Pf growth 96h inconclusive, NS1 inh -1.8% and Pf growth 48h inconclusive.
Screening COc1ccc(NC(=O)c2c(NC(=O)CCC(=O)O)sc3c2CCCCC3)cc1 returned RE007 growth inh -6.7%, SARS PLP yeast -0.2%, Pf growth 96h 3.9%, NS1 inh 3.8% and Pf growth 48h -1.6%.
For CCOC(=O)c1cc2c(OC)ccc(OC)c2n1CC(=O)c1ccccc1 the results were RE007 growth inh 1.6%, SARS PLP yeast 7.5%, Pf growth 96h inconclusive, NS1 inh -1.4% and Pf growth 48h inconclusive.
For COc1ccc(Cl)cc1NC(=O)NNC(=O)c1ccccn1 the results were RE007 growth inh 18.7%, SARS PLP yeast -2.0%, Pf growth 96h 10.4µM*, NS1 inh -20.7% and Pf growth 48h -22.6%.
For O=C(N/N=C/c1ccc([N+](=O)[O-])o1)c1cc(-c2ccncc2)nc2ccccc12 the results were RE007 growth inh -20.7%, SARS PLP yeast -5.0%, Pf growth 96h 0.928µM*, NS1 inh 9.5% and Pf growth 48h inconclusive.
For Cc1cc([N+](=O)[O-])ccc1NC(=O)C(C)NC1CCCCC1 (stereo not drawn) the results were RE007 growth inh -15.6%, SARS PLP yeast inconclusive, Pf growth 96h inconclusive, NS1 inh 7.7% and Pf growth 48h 1.1%.
`CCN(C(=O)COC(=O)CCC1CCCC1)c1c(N)n(Cc2ccccc2)c(=O)[nH]c1=O` gave RE007 growth inh -7.5%, SARS PLP yeast 0.3%, Pf growth 96h -2.4% and Pf growth 48h 5.5%.
`O=C(COC(=O)c1cc2ccccc2o1)NCc1ccco1` gave RE007 growth inh -6.7%, SARS PLP yeast -9.9%, Pf growth 96h -18.0% and Pf growth 48h -16.7%.

Screening data as filed in PubChem.
